The whole screen tested about 5,500 compounds, of which about 2,000 (36%) were called active. Inconclusive results (about 18%) are left out. Cut-off read from the data, not from the text of the source: active = normalized growth mostly below about 0.91 (no sharp cut-off); inconclusive = no clear call, values can overlap the other calls; inactive = mostly above about 0.92. Some of the results follow.
Assay: chemical genetic growth profiling, strain panel (AID 1159580);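 note: tested at 20 µM; growth read once vehicle control cultures reached saturation at 30 °C; 1 = growth at the plate median or of vehicle wells; lower values mean less growth of the strain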
Settings: growth OD

Measured: normalized growth

COc1cc2c(cc1OC)C(=O)c1ccc(OC)c(OC)c1OCC(=O)C2
inactive: S. cerevisiae deletion strains, locus YAL013W, strain DEP1, active compounds read low 1.01 | S. cerevisiae deletion strains, locus YBR021W, strain FUR4, active compounds read low 1.08 | S. cerevisiae deletion strains, locus YBR229C, strain ROT2, active compounds read low 1.01 | S. cerevisiae deletion strains, locus YCL029C, strain bik1, active compounds read low 1.01 | S. cerevisiae deletion strains, locus YDL035C, strain GPR1, active compounds read low 1.05 | S. cerevisiae deletion strains, locus YDL074C, strain BRE1, active compounds read low 1.05 | S. cerevisiae deletion strains, locus YDL101C, strain DUN1, active compounds read low 0.993 | S. cerevisiae deletion strains, locus YDL185W, strain tfp1, active compounds read low 0.982 | S. cerevisiae deletion strains, locus YDL192W, strain arf1, active compounds read low 1.04 | S. cerevisiae deletion strains, locus YDR101C, strain arx1, active compounds read low 1.06 | S. cerevisiae deletion strains, locus YDR162C, strain NBP2, active compounds read low 1.04 | S. cerevisiae deletion strains, locus YDR318W, strain mcm21, active compounds read low 1.01 | S. cerevisiae deletion strains, locus YDR388W, active compounds read low 1.01 | S. cerevisiae deletion strains, locus YDR502C, strain sam2, active compounds read low 0.991 | S. cerevisiae deletion strains, locus YEL061C, strain CIN8, active compounds read low 1.01 | S. cerevisiae deletion strains, locus YER110C, active compounds read low 1.01 | S. cerevisiae deletion strains, locus YER155C, strain BEM2, active compounds read low 0.992 | S. cerevisiae deletion strains, locus YER167W, strain BCK2, active compounds read low 0.995 | S. cerevisiae deletion strains, locus YGL078C, strain dbp3, active compounds read low 0.963 | S. cerevisiae deletion strains, locus YGL086W, strain mad1, active compounds read low 1.02 | S. cerevisiae deletion strains, locus YGL248W, strain PDE1, active compounds read low 0.994 | S. cerevisiae deletion strains, locus YGR078C, strain PAC10, active compounds read low 1.02 | S. cerevisiae deletion strains, locus YGR135W, strain pre9, active compounds read low 0.968 | S. cerevisiae deletion strains, locus YGR252W, strain gcn5, active compounds read low 1.05 | S. cerevisiae deletion strains, locus YHR030C, strain SLT2, active compounds read low 1 | S. cerevisiae deletion strains, locus YHR079C, strain IRE1 (second series), active compounds read low 1 | S. cerevisiae deletion strains, locus YHR094C, strain hxt1, active compounds read low 0.991 | S. cerevisiae deletion strains, locus YHR129C, strain ARP1, active compounds read low 1 | S. cerevisiae deletion strains, locus YHR200W, strain rpn10, active compounds read low 1.02 | S. cerevisiae deletion strains, locus YIL066C, strain RNR3, active compounds read low 1.01 | S. cerevisiae deletion strains, locus YIL073C, strain SPO22, active compounds read low 0.954 | S. cerevisiae deletion strains, locus YIL125W, strain kgd1, active compounds read low 1.01 | S. cerevisiae deletion strains, locus YIR030C, strain dcg1, active compounds read low 1 | S. cerevisiae deletion strains, locus YJL095W, strain BCK1, active compounds read low 1.01 | S. cerevisiae deletion strains, locus YJL134W, strain LCB3, active compounds read low 1.01 | S. cerevisiae deletion strains, locus YJL168C, strain set2, active compounds read low 1 | S. cerevisiae deletion strains, locus YJL187C, strain SWE1 (second series), active compounds read low 1.01 | S. cerevisiae deletion strains, locus YJR043C, strain POL32, active compounds read low 1.09 | S. cerevisiae deletion strains, locus YJR075W, strain HOC1, active compounds read low 0.997 | S. cerevisiae deletion strains, locus YKL009W, strain mrt4, active compounds read low 1.01 | S. cerevisiae deletion strains, locus YKL068W, active compounds read low 0.988 | S. cerevisiae deletion strains, locus YKL085W, strain MDH1 (second series), active compounds read low 0.962 | S. cerevisiae deletion strains, locus YKL085W, strain MDH1, active compounds read low 0.962 | S. cerevisiae deletion strains, locus YKR001C, strain vps1, active compounds read low 1 | S. cerevisiae deletion strains, locus YLR039C, strain RIC1, active compounds read low 1.03 | S. cerevisiae deletion strains, locus YLR058C, strain SHM2, active compounds read low 1.01 | S. cerevisiae deletion strains, locus YLR102C, strain apc9, active compounds read low 1.01 | S. cerevisiae deletion strains, locus YLR262C, strain YPT6, active compounds read low 1 | S. cerevisiae deletion strains, locus YLR268W, strain sec22, active compounds read low 1 | S. cerevisiae deletion strains, locus YLR330W, strain CHS5, active compounds read low 1 | S. cerevisiae deletion strains, locus YLR342W, strain FKS1 (second series), active compounds read low 1.13 | S. cerevisiae deletion strains, locus YLR371W, strain rom2, active compounds read low 0.984 | S. cerevisiae deletion strains, locus YLR418C, strain cdc73, active compounds read low 1.01 | S. cerevisiae deletion strains, locus YML016C, strain PPZ1, active compounds read low 1.01 | S. cerevisiae deletion strains, locus YML032C, strain rad52, active compounds read low 1.03 | S. cerevisiae deletion strains, locus YML124C, strain tub3, active compounds read low 0.983 | S. cerevisiae deletion strains, locus YMR078C, strain ctf18, active compounds read low 1 | S. cerevisiae deletion strains, locus YMR223W, strain ubp8, active compounds read low 1.01 | S. cerevisiae deletion strains, locus YMR263W, strain SAP30, active compounds read low 0.993 | S. cerevisiae deletion strains, locus YMR307W, strain GAS1, active compounds read low 1.2 | S. cerevisiae deletion strains, locus YNL067W, strain RPL9B, active compounds read low 0.976 | S. cerevisiae deletion strains, locus YNL233W, strain BNI4, active compounds read low 1.01 | S. cerevisiae deletion strains, locus YNL250W, strain rad50, active compounds read low 0.936 | S. cerevisiae deletion strains, locus YNL271C, strain bni1, active compounds read low 0.976 | S. cerevisiae deletion strains, locus YNL298W, strain CLA4, active compounds read low 1 | S. cerevisiae deletion strains, locus YNL307C, strain MCK1, active compounds read low 0.988 | S. cerevisiae deletion strains, locus YNR052C, strain pop2, active compounds read low 0.996 | S. cerevisiae deletion strains, locus YOL006C, strain TOP1, active compounds read low 1.27 | S. cerevisiae deletion strains, locus YOL012C, strain htz1 0.675 | S. cerevisiae deletion strains, locus YOL147C, strain pex11, active compounds read low 1.01 | S. cerevisiae deletion strains, locus YOR061W, strain CKA2, active compounds read low 1.02 | S. cerevisiae deletion strains, locus YOR069W, strain VPS5, active compounds read low 1 | S. cerevisiae deletion strains, locus YOR136W, strain idh2, active compounds read low 1 | S. cerevisiae deletion strains, locus YOR144C, strain elg1, active compounds read low 1 | S. cerevisiae deletion strains, locus YOR184W, strain ser1, active compounds read low 1.07 | S. cerevisiae deletion strains, locus YOR316C, strain cot1, active compounds read low 0.99 | S. cerevisiae deletion strains, locus YPL055C, strain LGE1, active compounds read low 1.09 | S. cerevisiae deletion strains, locus YPR119W, strain clb2, active compounds read low 0.977 | S. cerevisiae deletion strains, locus YPR141C, strain kar3, active compounds read low 0.972 | S. cerevisiae deletion strains, locus YPR163C, strain tif3, active compounds read low 0.999 | S. cerevisiae deletion strains, locus YPR167C, strain met16, active compounds read low 0.99 | S. cerevisiae deletion strains, strain wtn01, active compounds read low 1.04 | S. cerevisiae strains, strain wild type, active compounds read low 1.04

— PubChem BioAssay AID1159580 (chemical genetic matrix, 2015)
